Experimental data published in PubChem BioAssay (Tox21).
Active and inactive are the calls of the source. Calls come from the whole dose curve; as a rule, active = well fitted activation curve with a large enough effect in the repeat runs; inconclusive = weak or mixed curves; inactive = flat fitted curve, though single readings scatter.

Target: KiSS-1 receptor (Homo sapiens) (UniProt Q969F8)
Assay: Human kisspeptin (KISS1R) small molecule agonists, calcium flux assay in KISS1R-HEK293 cells (AID 1920064)
In short: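 Cell line: HEK293, stable human KISS1R. Dye loading 1 h at 37 C after 18 h culture. Read: kinetic fluorescence, 480/540 nm, 3 min at 1 s intervals.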

KiSS-1 receptor (Homo sapiens), sequence (Q969F8 whole entry, looked up): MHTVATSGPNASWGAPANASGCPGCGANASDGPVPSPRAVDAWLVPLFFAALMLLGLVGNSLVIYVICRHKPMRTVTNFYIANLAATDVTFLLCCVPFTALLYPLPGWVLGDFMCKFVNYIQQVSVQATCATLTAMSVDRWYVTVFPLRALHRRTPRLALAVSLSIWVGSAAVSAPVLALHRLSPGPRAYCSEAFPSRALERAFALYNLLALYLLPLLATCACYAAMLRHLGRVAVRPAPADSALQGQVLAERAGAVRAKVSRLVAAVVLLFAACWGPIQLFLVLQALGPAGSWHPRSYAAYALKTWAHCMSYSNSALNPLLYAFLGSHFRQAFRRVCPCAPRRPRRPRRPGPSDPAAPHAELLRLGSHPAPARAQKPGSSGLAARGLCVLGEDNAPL

| Compound | outcome |
| --- | --- |
| CC1(C)OC[C@@H](COC(=O)CCc2ccc(OC[C@@H](O)CNCCNC(=O)N3CCOCC3)cc2)O1 | inactive |
| C[C@@H]1O[C@@H](O[C@@H]2[C@@H](O)[C@H](OCCc3ccc(O)c(O)c3)O[C@H](CO[C@@H]3O[C@H](CO)[C@@H](O)[C@H](O)[C@H]3O)[C@H]2OC(=O)/C=C/c2ccc(O)c(O)c2)[C@H](O)[C@H](O)[C@H]1O | inactive |
| CCN(CC)c1ccc(N)cc1 | inactive |
| Cc1cccc([N+](=O)[O-])c1C(=O)O | inactive |
| CC(C)OCC1CO1 (configuration not stated) | inactive |
| c1ccc(C[P+](c2ccccc2)(c2ccccc2)c2ccccc2)cc1 | inactive |
| CCOC(=O)/C=C/C(=O)O | inactive |
| CCCCCCCCCCCCCCN(CCO)CCO | inactive |
| CCCCCCCCCCCCCCCC[N+](C)(C)CCN(Cc1ccc(OC)cc1)c1ncccn1 | inactive |
| Nc1nc2c(ncn2CCC(CO)CO)c(=O)[nH]1 | inactive |
| CCCSS/C(CCO)=C(\C)N(C=O)Cc1cnc(C)nc1N | inactive |
| CC[C@@]1(O)C(=O)OCc2c1cc1n(c2=O)Cc2c-1nc1ccccc1c2/C=N/OC(C)(C)C | inactive |
| CCCCCCCCCCOC(C)=O | inactive |
| CC1=C(/C=C/C(C)=C/C=C/C(C)=C\C(=O)O)C(C)(C)CCC1 | inactive |
| O=[N+]([O-])c1ccc(CO)cc1 | inactive |
| CN(C)CCOCCN(C)CCO | inactive |

| Compound | outcome |
| --- | --- |
| CCC(C)(CCC(C)C)C(=O)[O][Sn]([CH3])([CH3])[O]C(=O)C(C)(CC)CCC(C)C (configuration not stated) | inactive |
| CC(C)CCCC(C)(C)O | inactive |
| CC(C)=CCC1C(=O)N(c2ccccc2)N(c2ccccc2)C1=O | inactive |
| CN1C[C@H](C(=O)N[C@]2(C)O[C@@]3(O)[C@@H]4CCCN4C(=O)[C@H](Cc4ccccc4)N3C2=O)C[C@@H]2c3cccc4[nH]cc(c34)C[C@H]21 | inactive |
| O=C(O)COCC(=O)O | inactive |
| CC1=C2[C@@H]([C@H](C)CC[C@H]2/C=C(\C)C(=O)O)[C@H](O)C1 | inactive |
| COc1cc(C)ccc1O | inactive |
| Nc1nc(-c2ccc([N+](=O)[O-])cc2)cs1 | inactive |
| CC(C)(O)CCCC1=CCC(C=O)CC1 (configuration not stated) | inactive |
| NS(=O)(=O)c1cc2c(cc1C(F)(F)F)NCNS2(=O)=O | inactive |
| C#CC(C)(CC)OC(=O)c1ccccc1C(=O)O (configuration not stated) | inactive |
| CC(=O)CC(=O)OC(C)(C)C | inactive |
| CC(C)(O)CCC(C)(C)O | inactive |
| Clc1cc(Cl)c(-c2c(Cl)c(Cl)cc(Cl)c2Cl)cc1Cl | inactive |
| C=CC(=O)O | inactive |
| Nc1ccc(C(=O)O)c(O)c1 | inactive |
